Screening data (PubChem)
Luciferase inh: Firefly luciferase inhibition profiling of diverse chemical library using quantitative high-throughput screening. Luciferin 4-monooxygenase (Photinus pyralis), P08659. purified P. pyralis luciferase, luminescence, biochemical. Potency, µM (top dose mostly 115 µM), most hits filed as inhibitors. actives 2.5% (n = 76,000); further: nearly all actives have a fitted effect of over 65% in size
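Luminescence read by CCD imager after adding enzyme (10nM final) to wells holding compound, titrated in qHTS. Substrates 10uM each D-luciferin and ATP; buffer 50mM Tris acetate pH 7.5, 10mM Mg acetate, Tween-20, BSA.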
NIH3T3 tox: Cytotoxic Profiling in NIH 3T3 Cell Line of Diverse Libraries Using Quantitative High-Throughput Screening; actives 4.3% (n = 94,000); NIH 3T3 viability, CellTiter-Glo ATP luminescence, 48-72 h; Potency, µM (top dose mostly 96.7 µM), hits mostly inhibitors; further: nearly all actives have a fitted effect of over 55% in size
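NIH 3T3 cells at 400 cells/well received 23 nL of compound by pintool and were incubated 48 or 72 h at 37 °C. Viability was read as ATP-coupled CellTiter-Glo luminescence.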
HEK293 tox: Cytotoxic Profiling in HEK 293 Cell Line of Diverse Libraries Using Quantitative High-Throughput Screening | Potency, µM (top dose mostly 115 µM), hits mostly inhibitors | actives 6.6% (n = 94,000) | HEK 293 viability, ATP luminescence (CellTiter-Glo), 48-72 h | AID 1345083, 2018; further: nearly all actives have a fitted effect of over 60% in size
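HEK 293 seeded at 250 cells/well receive compound via pintool. After 48 or 72 hr at 37 degree Celsius, 5% CO2 and 95% humidity, CellTiter-Glo is dispensed and luminescence read following 10 min at room temperature.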
GPT2 inhibitor: Primary qHTS assay for inhibitors of Glutamate pyruvate transaminase 2 (GPT2); Alanine aminotransferase 2 (Homo sapiens), Q8TD30; Recombinant GPT2, coupled pyruvate oxidase/HRP Amplex Red fluorescence; Potency, µM (top dose mostly 57.7 µM), actives largely listed as inhibitors; actives 0.25% (n = 100,000); AID 1671188, 2021; further: nearly all actives have a fitted effect of over 60% in size
Target sequence (Q8TD30 whole entry, looked up): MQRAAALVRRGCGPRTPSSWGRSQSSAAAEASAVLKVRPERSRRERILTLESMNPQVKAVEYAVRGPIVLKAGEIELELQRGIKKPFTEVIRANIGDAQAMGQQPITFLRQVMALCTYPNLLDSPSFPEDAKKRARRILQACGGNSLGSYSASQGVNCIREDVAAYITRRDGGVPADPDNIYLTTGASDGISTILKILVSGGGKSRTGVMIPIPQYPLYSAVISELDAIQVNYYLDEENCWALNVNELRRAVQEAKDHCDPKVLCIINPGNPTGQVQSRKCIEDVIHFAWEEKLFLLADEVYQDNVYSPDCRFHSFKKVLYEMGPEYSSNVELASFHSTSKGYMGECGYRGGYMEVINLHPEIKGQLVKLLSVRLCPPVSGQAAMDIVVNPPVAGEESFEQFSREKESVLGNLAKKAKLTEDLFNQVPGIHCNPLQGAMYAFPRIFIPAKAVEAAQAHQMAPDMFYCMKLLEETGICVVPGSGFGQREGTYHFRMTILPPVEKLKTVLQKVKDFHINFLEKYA
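Recombinant GPT2 (10ng/uL) with 250uM a-KG and 2mM L-alanine, 30 min at room temperature, in HEPES pH 7.5 buffer. Pyruvate detected by pyruvate oxidase/HRP/Amplex Red fluorescence after 30 min in the dark; AOA (50uM) as positive control.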
hNpr1 antagonist: Natriuretic polypeptide receptor (hNpr1) antagonism - Primary qHTS; Atrial natriuretic peptide receptor 1 (Homo sapiens), P16066; HEK293 hNpr1 GloSensor cGMP, ANP-stimulated luminescence; Potency, µM (top dose mostly 46.3 µM), usual class: inhibitors; actives 1.6% (n = 76,000); calls by dose curve; further: nearly all actives have a fitted effect of over 60% in size
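Compound pre-incubated 30 min at room temperature on GloSensor-loaded HEK293 cells stably carrying hNpr1 and the pGS-40F cGMP biosensor. Stimulation uses hNppA at 0.1 nM final; luminescence is taken at baseline and 20 min post-agonist.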
A number is an active result; . = inactive; ? = inconclusive; / = no result given. In the library only some 10% were active in any assay of this set; here they are far more common. Unless noted, the call rests on the fitted dose curve; in most records, active means well fitted curve in the direction sought with a large enough effect; inconclusive means small, poorly fitted or top-dose-only effect, or another doubt; inactive means no such curve, though single readings can be large; an effect the other way counts as inactive or inconclusive.

SMILES	Luciferase inh	NIH3T3 tox	HEK293 tox	GPT2 inhibitor	hNpr1 antagonist
COc1cccc(C(=O)N2CCc3nc(-c4ccccc4)nc(-c4ccc(Cl)cc4)c3C2)c1	.	?	40µM	.	.
COc1ccc(CN2CCCC(COc3ccccc3C(=O)NC3CC3)C2)c(OC)c1 (configuration not stated)	.	.	?	.	.
O=C(CNC(=O)c1ccc(-c2cnc3ccccc3c2)cc1)NCCc1ccccc1	/	.	.	/	/
c1ccc(-c2nc3c(c(NCC4OCCc5ccccc54)n2)CCNC3)nc1 (configuration not stated)	?	39.8µM	?	.	.
CN(C)c1cc(=O)c2ccnc(-c3ccccc3F)c2o1	.	45µM	?	.	.
CN(Cc1ccc(F)cc1)Cc1cccnc1	.	.	.	.	.
O=C(CC(c1ccccc1)c1ccccc1Cl)N(Cc1cccnc1)C1CC1 (configuration not stated)	.	?	35.5µM	.	.
Cc1noc(C)c1-c1cc(-c2ccccc2C(F)(F)F)cn2cncc12	.	?	70.8µM	.	.
Cc1cc(C)cc(NC(=O)Cn2c(-c3cccc(Cl)c3)nc(C)c(CCO)c2=O)c1	.	.	?	.	.
O=C(CC1CCCC1)N1CC[C@@H]2COCCN(Cc3ccccc3)[C@@H]2C1	.	.	79µM	.	.
Cc1nn(-c2ccccc2)c2c1C(C)N(C1CCN(C(=O)Cc3ccc(F)cc3)CC1)C2=O (configuration not stated)	/	?	50.1µM	/	/
Cc1nn(-c2ccccc2)c2c1C(C(C)C)N(C1CCN(C(=O)c3ccncc3)C1)C2=O (configuration not stated)	/	.	?	/	/
O=C(NCc1ccc(F)cc1)c1nc2sccn2c1-c1cccnc1	/	.	.	.	/
COc1cccc(NC(=O)c2cc(-c3ccccc3C(F)(F)F)nc3c2cnn3C)c1	/	?	22µM	/	/
COc1ccc(C(=O)Nc2ccc([C@H]3OCC(=O)N(Cc4nccn4C)[C@@H]3CO)cc2)cc1	40µM	.	.	.	.
COc1ccccc1OCC(=O)c1ccc2c(c1)N(C(C)C(=O)NCCc1ccccc1)C(=O)CO2 (configuration not stated)	.	?	?	.	.
COc1ccc2nc(C[C@@H]3C[C@@H](C(C)C)[C@H](CNCc4ccccn4)C=C3C)[nH]c2c1	.	?	79µM	.	.
Cc1ccc(C2Cn3cnc(C(=O)N4CCC(C(=O)NCCc5ccccc5)CC4)c3CO2)cc1 (configuration not stated)	?	.	.	.	.
F[C@@H]1CN(CC2CC2)C[C@@H]1OCc1nc2ccccc2o1	35µM	.	.	.	.
Cc1c(CN2C[C@@H](CN(C)CCO)[C@@H](CO)C2)[nH]c2c(Cl)cccc12	.	79.4µM	44.7µM	.	.
CCn1c(=O)c2ccnn2c2ccc(C(=O)NCCCOC(C)C)cc21	.	.	?	.	.
Cc1nn(-c2ccccc2)c2c1C(C(C)C)N(C1CCN(C(=O)c3ccc(F)cc3)CC1)C2=O (configuration not stated)	/	?	35.5µM	/	/
Cc1cn2nc(C(=O)NC3CCc4ccccc43)cc2c(N2CCCC2)n1 (configuration not stated)	.	?	?	.	.
COc1ccc(C(=O)N2CCC3(CC2)N=C(c2ccccc2)NO3)cc1OC	.	.	.	.	.
Cc1noc(C)c1[S+](=O)([O-])N1CCN(C(=O)c2nc3cccnc3n(C3CC3)c2=O)CC1	/	.	.	.	/
SMILES	Luciferase inh	NIH3T3 tox	HEK293 tox	GPT2 inhibitor	hNpr1 antagonist
COCC(=O)NC1CCN(Cc2cccc(-c3ccccc3OC)c2)CC1	/	.	.	.	/
Cc1cc(C)cc(-c2ccc(CN3C4CCC3CN(C(=O)c3ccncc3)C4)cc2)c1	/	?	45µM	.	/
FC(F)(F)c1ccnc(N2CCOCC3(CN(Cc4ccccc4)C3)C2)n1	.	.	?	.	.
CC(C)n1cnnc1CC1CCN(S(=O)(=O)c2ccc3c(c2)CCC3)C1 (configuration not stated)	/	.	.	.	/
Cc1nn2c(c1-c1ccccc1OCc1ccccc1)N(C(=O)C1CCC1)CCC2	.	?	40µM	.	.
CN1C(=O)C2(CCN(C(=O)C3(c4ccccc4)CC3)CC2)c2ccccc21	.	?	?	.	.
CCc1ccc(C(=O)NC2CCN(c3cn[nH]c(=O)c3)CC2)cc1	.	.	.	.	.
CCc1noc(-c2cn(C3CCN(C(=O)c4ccccc4)C3)nn2)n1 (configuration not stated)	.	.	.	.	.
COCCNC(=O)C[C@@H]1C[C@@H](C(C)C)[C@H](CNS(=O)(=O)c2ccccc2)C=C1C	.	112µM	.	.	.
COC(=O)NC1CCCN(Cc2ccc(-c3cc(C)cc(C)c3)cc2)C1 (configuration not stated)	/	45µM	40µM	.	/
COc1ccc(-n2c(=O)c(C(=O)NCc3ccc4c(c3)OCO4)nc3cccnc32)cc1	/	.	.	.	/
O=C(Nc1cccc(Cl)c1)C1CCCN(Cc2cccc(-c3cccs3)c2)C1 (configuration not stated)	/	?	40µM	/	/
COc1ccccc1C(=O)N1CCCN(C)c2ccccc21	.	?	79.4µM	.	.
COc1cccc(Nc2ncc3c(n2)C(C)(C(=O)NCCc2ccccn2)CC3)c1 (configuration not stated)	.	?	100µM	.	.
Cn1cccc1CN1CCCCC12Cc1ccccc1CNC2=O (configuration not stated)	/	?	?	.	/
CC(C)Cc1cc(C[C@@H]2C[C@H](NC(=O)c3ccco3)C2(C)C)no1	.	?	71µM	.	.
COc1ccc(CN2Cc3[nH]cnc3C[C@H]2c2nc(-c3ccc(C(F)(F)F)cc3)no2)cc1	39.8µM	?	?	.	.
Cc1cc(-c2cc3c(cn2)CN(Cc2c[nH]c4ccccc24)CCN3)ccn1	?	?	112µM	.	.
CC(=O)c1ccc(NC(=O)CN2C(=O)NC3(CCC(C(C)(C)C)CC3)C2=O)cc1 (configuration not stated)	.	?	?	.	.
O=C(NCCc1ccccc1)Nc1cnc2c(c1)CCC2	/	.	.	.	/
CN(C)C(=O)c1ccc(-c2cc(NC3CCCC3)nc3[nH]ccc23)o1	?	?	45µM	.	.
C[S+](=O)([O-])c1ccc(-c2nnc3ccc(C(=O)NCc4ccccn4)cn23)cc1	/	.	.	.	/
O=C(CCC(=O)n1ncc2c(Cl)cccc21)N1CCC(Cc2nc(C3CCOCC3)no2)CC1	.	.	?	.	12.6µM
